PubChem BioAssay AID2675 (National Center for Advancing Translational Sciences (NCATS), 2010)
Screen size: about 280,000 compounds; about 100 (0.036%) were called active. Roughly 11% stayed inconclusive and do not appear here. The call rests on the fitted dose curve; in most records, active means well fitted inhibition curve with a large enough effect in the signal ratio, with a control signal flat (not every such curve was filed as active); inconclusive means small, poorly fitted or top-dose-only effect, or effect the other way, or a change in a side signal; inactive means no such curve, though single readings can be large or run the other way; the % refers to the signal ratio. The sample as a whole holds a higher share of actives than the screen did.

Molecular target: Muscleblind-like protein 1 (Homo sapiens) (UniProt Q9NR56)
Sequence (Q9NR56 whole entry, looked up): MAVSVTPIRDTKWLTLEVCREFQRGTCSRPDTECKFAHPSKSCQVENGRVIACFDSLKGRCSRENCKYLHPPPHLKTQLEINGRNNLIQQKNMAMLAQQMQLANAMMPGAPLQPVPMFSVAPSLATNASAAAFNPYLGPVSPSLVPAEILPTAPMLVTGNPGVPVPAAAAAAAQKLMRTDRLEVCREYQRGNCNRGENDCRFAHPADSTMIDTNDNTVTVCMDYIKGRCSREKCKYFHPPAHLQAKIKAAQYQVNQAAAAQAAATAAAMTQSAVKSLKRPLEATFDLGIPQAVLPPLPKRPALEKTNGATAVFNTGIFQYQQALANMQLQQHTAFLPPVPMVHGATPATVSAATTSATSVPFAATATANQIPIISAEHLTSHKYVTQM
Assay: qHTS Assay for Inhibitors of MBNL1-poly(CUG) RNA binding
Settings: TR-FRET MBNL1-His/biotin-(CUG)12 binding, 665/545 ratio; series mostly up to 57.5 µM
Text: NIH Chemical Genomics Center [NCGC] NIH Molecular Libraries Probe Production Centers Network [MLPCN] MLPCN Grant: R03 MH087421-01 Assay Submitter (PI): Charles Thornton NCGC Assay Overview: Expanded CTG repeats in the 3' untranslated region of the DM protein kinase (DMPK) gene causes type I myotonic dystrophy (DM1). DM1 is a multi-systemic disease with a prevalence of 1/7000. Clinical features include myotonia, progressive muscle weakness and wasting, cardiac arrhythmia, insulin resistance, hypersomnolence, cataracts, and other symptoms. The pathogenic effect of expanded CTG repeats stems from deleterious effects of the mutant transcript. CUGexp mRNA accumulates in nuclear foci and sequesters proteins of the muscleblind family, of which MBNL1 is the most common family member in skeletal muscles. The binding interaction between MBNL1 and CUGexp tracts leads to deregulation of alternative splicing and is therefore a key molecular step in the pathogenesis of DM1. To target this binding interaction, we optimized a protein-RNA binding assay in 1536-well format for identification of small molecule inhibitors of biotinylated (CUG)12 and his-tagged MBNL1 binding. Protein-RNA complex of MBNL1-His and Biotin-(CUG)12 captures the detection reagents terbium-labeled anti-His antibody and streptavidin conjugated XL665. This brings the terbium label within close proximity to XL665 to allow time-resolved fluorescence resonance energy transfer (TR-FRET). Inhibitors of MBNL1-(CUG)12 binding will disrupt TR-FRET.
NCGC Assay Protocol Summary: This is a TR-FRET binding assay with MBNL1-His and Biotin-(CUG)12 RNA. The assay uses a ratiometric measurement. In the presence of MBNL1-(CUG)12 complex, the excitation energy is transferred to the XL665 acceptor label, causing emission at 665nm, while the 545nm donor signal […]. Data were normalized to the controls for basal activity (buffer only) and 100% activity (with MBNL1-(CUG)12). […] The final titration was 92 nM to 58 uM. (3) Add 1 ul of terbium labeled anti-His antibody (0.055 ng/ul final concentration) (4) Add 1 ul of streptavidin-XL665 (5 nM final concentration) (5) Incubate 60 min at room temperature (6) Detect the assay plate in a EnVision plate reader (PerkinElmer) with Ex=340 nm, Em1=665 nm and Em2=545 nm. Keywords: mytonic dystrophy type I, DM1, muscleblind like 1, MBNL1, CUG expansion, protein-RNA binding inhibitor, high throughput screening, MLSMR, MLSCN, NIH Roadmap, qHTS and NCGC
On the % scale 0 is the no-effect control and ±100 the full control effect.

Activity change, negative = inhibition, inactive:
CCc1ccc(NC(=O)CN2CCC(C(=O)c3ccc(OC)cc3)CC2)cc1
Cc1c(C(=O)NCC(c2ccco2)N2CCCC2)oc2ccc(Cl)cc12 (stereo unspecified)
CCCCN(CCCC)CCCNC(=O)CN1C(=O)COc2ccc(S(=O)(=O)N3CCC(C)CC3)cc21
Cc1ccccc1NC(=S)NC(=O)Cc1ccc(Cl)cc1
O=C(C1CCC(=O)N(C2CC2)C1)N1CCN(c2ccc(Cl)cc2)CC1 (stereo unspecified)
Cc1cc(=O)n2[nH]c(-c3cccc(Cl)c3)cc2n1
COc1cccc(C(=O)N/N=C(\C)c2cccc(NC(=O)c3ccc(F)cc3)c2)c1OC
COc1ccc(NC(=O)c2cc([N+](=O)[O-])ccc2NC(=O)CNC2CCCCC2C)c(OC)c1 (stereo unspecified)
COc1ccccc1CCNC(=O)c1c(C)nn(CC(C)C)c1Cl
O=C(O)c1ccc2c(=O)n3c(nc2c1)/C(=C/c1ccc(OC(F)F)cc1OC(F)F)CC3
CCC(CC)c1nnc(NC(=O)C2CCN(C(=O)c3ccco3)CC2)s1
CSc1ccccc1OCc1cc(C(=O)N(C)CCc2c(C)n[nH]c2C)no1
CCCCC(CC)CNCc1cccn1CCN1CCOCC1 (stereo unspecified)
Cc1cc(C)c(NC(=O)CN2CCCCCC2)c(C)c1
COc1ccc2c3c(c(=O)oc2c1)C1O[C@](CCCCN2C(=O)c4ccccc4C2=O)(Cc2c1ccc1ccccc21)O3 -13% [at 11.5 µM]
COc1ccccc1CCNS(=O)(=O)c1cn(C)nc1C
COc1ccc(OC)c(NC(=O)CN(C)CCOc2ccc(Br)cc2)c1
O=C(c1ccco1)N1CCN(Cc2cccc(C(F)(F)F)c2)CC1
CC1CCN(C(=S)NC(=O)c2ccccc2Br)CC1
COC(=O)c1ccc(CN2CCCC(C(=O)Nc3cccc(-n4cnnn4)c3)C2)cc1 (stereo unspecified)
Cc1ccc2nc(-c3ccncc3)cc(C(=O)Nc3ccncc3)c2c1
Cc1sc2ncn(CC(=O)NCCCC(=O)N3CCN(c4ccccc4F)CC3)c(=O)c2c1C
CCc1ccc(/C=N/NC(=O)c2nnn(-c3nonc3N)c2CN2CCc3ccccc32)cc1
Cc1cnc(C)c(N2CCN(C(=O)C3CCC(=O)N(CCc4cccc(F)c4)C3)CC2)n1 (stereo unspecified)
FC(F)(F)c1nnc2c3ccccc3c(Cl)nn12
COc1ccc(OC)c(CCNC(=O)c2nn(C)c3c2CS(=O)(=O)c2ccccc2-3)c1
Cc1ccc(S(=O)(=O)N2CCN=C2SCc2c(F)cccc2Cl)cc1
CC(CCc1ccc(O)cc1)NCc1ccc(Cl)cc1Cl (stereo unspecified)
COc1cc(C(=O)NCc2ccncc2)cc(Br)c1OCc1ccccc1
CCCCc1nc2cc(C(=O)N3CCCCC3CCO)ccc2o1 (stereo unspecified)
Cc1ccc(-c2csc(NC3OC(=O)c4ccccc43)n2)cc1 (stereo unspecified)
COc1cccc(CNS(=O)(=O)c2ccc3c(c2)CC(C)N3C(C)=O)c1 (stereo unspecified)
COC(=O)c1cc(S(=O)(=O)N2CCN(c3cc(C)ccc3C)CC2)c[nH]1
COc1cc(/C=C/C(=O)N2CCc3ccccc3C2)cc(OC)c1OC
CC1CCCN(CCCNC(=O)CN2C(=O)COc3ccc(S(=O)(=O)N4CCOCC4)cc32)C1 (stereo unspecified)
CS(=O)(=O)N(CC(=O)N1CCOCC1)c1cccc(Cl)c1Cl
Cc1cc(=O)[nH]c(Nc2cccc(Br)c2)n1
Cc1cc2c(c(=O)n1Cc1ccccc1)C1O[C@](CCCCN3C(=O)c4ccccc4C3=O)(Cc3ccccc31)O2 41.3% [at 11.5 µM]
CC(=O)c1cccc(NC(=O)CN2C(=O)c3cccnc3Oc3ccc(Cl)cc32)c1
CCOc1ccc(NC(=O)CN2CCN(CC(=O)Nc3ccc(OC)cc3)CC2)cc1
O=S(=O)(c1cccc(Cn2nnc(-c3ccc(F)cc3)n2)c1)N1CCOCC1
CC(=O)c1ccc(N2CCN(C(=O)C3CCN(S(=O)(=O)c4ccc5c(c4)CC(C)N5C(=O)C4CC4)CC3)CC2)cc1 (stereo unspecified)
Cc1cc2oc(=O)cc(CN(C)Cc3ccc(OC(F)F)cc3)c2cc1Cl
CCN1CCN(c2sc(S(C)(=O)=O)nc2S(=O)(=O)c2ccc(Cl)cc2)CC1
CC(=O)N1CCC(C(=O)OCc2ccc(Cl)cc2)(c2ccccc2)CC1
O=C1OC2(CCCCC2)CC2=C1C1O[C@](c3ccsc3)(Cc3ccccc31)O2 -2.14% [at 11.5 µM]
CC1(C(=O)NNC(=S)NCC2CCCO2)CC1(Cl)Cl (stereo unspecified)
CCOc1c(OC)cccc1C(=O)NCC1(c2ccccc2)CCCC1
CCC1Sc2ccc(S(=O)(=O)CCC(=O)NCc3cccs3)cc2NC1=O (stereo unspecified)
COc1ccc(NC(=O)c2cccc3c2C(=O)N(CC2CCCO2)C3)cc1OC (stereo unspecified)
CCCCC(=O)Nc1ccccc1N1CCN(c2ccc(F)cc2)CC1
CCCOc1ccc(C2=CSC3=NCCN23)cc1Cl
COc1cccc(CCNC(=O)c2cccc(NC(=O)C3=C(C)OCCS3)c2)c1
COc1ccc(-c2nc3ccccc3c(=O)n2CCc2ccc(O)cc2)cc1
CCOC(=O)C1(CCOC)CCN(Cc2cc3ccccc3s2)CC1
Cc1cc(Cl)ccc1OCCCC(=O)Nc1cccc(-n2cnnn2)c1
Cc1ccc(CS(=O)(=O)CCC(=O)NCc2ccc(F)cc2)cc1
Cc1cc(CN(C)C(=O)c2cc(COc3ccc(C)c(C)c3)on2)n[nH]1
CCOc1ccc(N(CC(=O)NCCc2ccc(F)cc2)S(=O)(=O)c2ccccc2)cc1
Cc1[nH]c(C)c(S(=O)(=O)N2CCN(c3cccc(C(F)(F)F)c3)CC2)c1C(=O)N1CCCCC1
CCCCC(C(=O)NC(C)(C)C)N(Cc1ccccc1)C(=O)c1snc(C(N)=O)c1N (stereo unspecified)
Cc1ccccc1N1CCN(S(=O)(=O)c2ccc3ccccc3c2)CC1
CCn1cc(CN2CCN(CC(C)(C)C)C(CCO)C2)c2ccccc21 (stereo unspecified)
COc1ccccc1NC(=O)C1CCN(C(=O)c2ccc(C(C)(C)C)cc2)CC1
CN(CC1CCCN(CCc2cccc(C(F)(F)F)c2)C1)C(=O)c1ccc2nc[nH]c2c1 (stereo unspecified)
Cc1ccc(C)c(NC(=O)c2cc(-c3cc(C)cc(C)c3O)n[nH]2)c1
CNC(=O)c1sc(Nc2ccc(OCc3ccccc3)cc2)nc1C
CCOc1ccc(NC(=O)C2CCN(C(=O)N3CCOc4ccccc43)CC2)cc1
CS(=O)(=O)Nc1cccc(C2=NN(C(=O)c3cccc(F)c3)C(c3cccs3)C2)c1 (stereo unspecified)
O=C(C1CCCN(S(=O)(=O)c2ccccc2)C1)N1CCN(c2ccc(F)cc2)CC1 (stereo unspecified)
O=C1CCN(Cc2ccccc2)CCN1[C@H](CSc1ccccc1)c1ccccc1
CCOc1ccc(NC(=O)C(C)N2C(=O)c3ccccc3C2=O)cc1 (stereo unspecified)
COc1ccc(N2CCN(S(=O)(=O)CCNC(=O)C34CC5CC(CC(C5)C3)C4)CC2)cc1
CC(C)CN(Cc1c(O)ccc2c(=O)c(-c3ccccc3)coc12)CC(C)C
O=C(NCc1ccccc1)c1onc(CSc2nc3ccccc3[nH]2)c1C(=O)NCc1ccccc1
COc1ccc(COC(=O)c2ccc(Cl)c(S(=O)(=O)N3CCOCC3)c2)cc1F
Cc1ccc(-n2nc3c(=O)n(C(C)C(=O)NCc4ccc5c(c4)OCO5)nc(C)c3c2C)cc1 (stereo unspecified)
C=CCNc1nc(N)c([N+](=O)[O-])c(NC2CCCCC2)n1
CCOC(=O)N1CCC(N2Cc3cccc(C(=O)Nc4c(C)cccc4CC)c3C2=O)CC1
Cc1sc2ncn(CC(=O)NCCN(C)C)c(=O)c2c1S(=O)(=O)N1CCC(C)CC1
COc1cccc(Cn2cc(/C=N/NC(=O)c3cc(O)cc(O)c3)c3ccccc32)c1
COc1cccc(CNC(=O)Cn2c(=O)oc3cc(S(=O)(=O)N4CCCCC4)ccc32)c1
CCOc1ccc(NC(=O)c2nc(SCC)ncc2Cl)cc1
C=CCSc1nc2c(c(=O)[nH]c(=O)n2C)n1Cc1ccccc1
COc1ccc(NS(=O)(=O)c2cc(C(=O)Nc3ccccc3C(=O)O)ccc2C)cc1
CCn1c(=S)sc2c(=O)n(CC(=O)Nc3cccc(Br)c3)c(C)nc21
Cc1ccccc1C(=O)N1CCN(c2ccc(NC(=O)c3cccs3)cc2)CC1
C=CCc1cccc(/C=N/NC(=O)COc2ccc(-n3cnnn3)cc2)c1O
COc1cc(C(=O)NCc2cc3cc(Cl)ccc3n2C)cc(OC)c1OC
CC(=O)N1c2ccc(S(=O)(=O)NCCC(=O)N(C)C3CCCCC3)cc2CC1C (stereo unspecified)
Cc1ccc(C)c(N2CCN(C(=O)CCCn3c(=O)c4cccn4c4cccnc43)CC2)c1
COc1ccc(N2CCN(C(=O)[C@@H](NC(=O)c3cc(OC)cc(OC)c3)C(C)C)CC2)cc1
CC(=O)N1CCOc2ccc(S(=O)(=O)N3CCN(c4cccc(C(F)(F)F)c4)CC3)cc21
Cc1ccc(-c2noc(C3CCCN(C(=O)c4cccc(Cl)c4)C3)n2)o1 (stereo unspecified)
CC(=O)N1CCN(c2ccccc2NC(=S)NC(=O)c2cc3ccccc3o2)CC1
O=C(c1ccccc1)N1CCC(CC2CC(c3ccc(Cl)cc3)=NO2)(C(=O)NCC2CCCCC2)CC1 (stereo unspecified)
COc1ccc(CSc2nnnn2-c2ccc(O)cc2)cc1F
COc1cc(CCC(=O)N2CCN(c3ccccc3Cl)CC2)cc(OC)c1OC
CC1C(=O)Nc2ccc(S(=O)(=O)N3CCN(c4ccccc4F)CC3)cc2NC1=O (stereo unspecified)
O=C(NCCCN1CCOCC1)c1ccc2c(c1)N(Cc1cccc(F)c1)C(=O)c1ccccc1S2
COc1ccc(C(=O)NC2CCN(C(=O)Nc3ccc(F)cc3)CC2)cc1
